Source: ChEMBL document CHEMBL1157539, “Thousands of chemical starting points for antimalarial lead identification” (Nature, 2010)

system: Plasmodium falciparum; assay: GSK_TCMDC: Inhibition of Plasmodium falciparum 3D7 in whole red blood cells, using parasite LDH activity as an index of growth. Test compounds present at 2uM; type: functional

Inhibition, 85%:
Cc1ccc(NC(=O)c2cccc(CN3CCCN(CC4CCCCC4)CC3)c2)cc1F.O=C(O)C(F)(F)F

Inhibition, 97%:
CCc1cn(C)c2c(N3CCCC3=O)cc(C(=O)N[C@@H](Cc3ccccc3)[C@H](O)CNC3CCCCC3)cc12
O=C(NCCc1ccc(Cl)c(Cl)c1)[C@@H]1CCCN1C(=O)c1ccc(O)c(-c2cccc(C(F)(F)F)c2)c1
Cc1cc(N2CCCC2)nc(Nc2ccc(NC(=O)C(C)C)cc2)n1
CCN(CC)CCOc1ccc(C(O)(C#CC(O)(c2ccc(C)cc2)c2ccc(OCCN(CC)CC)cc2)c2ccc(C)cc2)cc1 (stereo not given)
CN1CCCc2ccc(NC(=O)Nc3ccc(-c4ccccc4)cc3)cc2C1

Inhibition, 90%:
Cl.OC(CNCCCCCCNCC(O)c1ccc(Cl)c(Cl)c1)c1ccc(Cl)c(Cl)c1 (stereo not given)

Inhibition, 94%:
CS(=O)(=O)O.NC1=NC(CCc2ccccc2)N(c2ccccc2)C(N)=N1 (stereo not given)
Cc1ccc(Nc2nc(N)c3ccccc3n2)cc1.Cl
Cl.O=C(Nc1ccc(C(=O)Nc2ccc(C3=NCCN3)cc2)cc1)Nc1ccc(C2=NCCN2)cc1
COc1ccc(NC(=O)N2CCN(CCCCCNC(=O)/C=C/c3ccc(C(F)(F)F)cc3)CC2)cc1Cl

Inhibition, 98%:
Nc1ncnc2cc(-c3cccc(S(N)(=O)=O)c3)sc12

Inhibition, 99%:
CC(Cc1ccc(CNC(=O)c2ccc(CC(C)NCCc3cccc(Cl)c3)cc2)cc1)NCCc1cccc(Cl)c1 (stereo not given)
CC(=O)c1cccc(NC(=O)NC2CCN(c3ccnc(Nc4ccc(F)cc4)n3)C2)c1 (stereo not given)

Inhibition, 88%:
Cc1ccc(NC(=O)c2ccc3ncccc3c2)cc1OC1CCN(Cc2ccsc2)C1.O=C(O)C(F)(F)F (stereo not given)

Inhibition, 96%:
O=C(Nc1ccc(Cl)cc1)c1ccc(CN2CCCN(Cc3ccccc3)CC2)cc1.O=C(O)C(F)(F)F
CC(=O)c1cccc2[nH]c(C(=O)NC3CCC(CCN4CCc5ccc(C#N)cc5C4)CC3)cc12.Cl (stereo not given)
CC(C)(CNC(=O)/C=C/c1ccc(Cl)c(Cl)c1)CNc1cc(=O)c2ccccc2[nH]1

Inhibition, 86%:
CS(=O)(=O)c1cccc(-c2ccc3oc(C(N)=O)c(NC(=O)c4cccs4)c3c2)c1
COc1ccc(CNc2ncc(-c3ccsc3)c(-c3nccs3)n2)cc1OC
COc1cccc(-c2csc(C(=O)NCC3CCN(Cc4ccc(C(C)C)cc4)C3)c2)c1.O=C(O)C(F)(F)F (stereo not given)

Inhibition, 93%:
Cc1ccc(O)c(C(=O)c2cnc3c(c2)c(-c2ccc(F)cc2)c(C#N)c(=O)n3C)c1

Inhibition, 92%:
COc1ccccc1NC(=O)c1cc(C(=O)c2cc(Cl)ccc2O)cn(-c2ccccc2OC)c1=O
CCc1ccc(-c2cnc(N)c3cc(-c4ccnc(N)n4)ccc23)cc1
COc1cc(C=CC(=O)N2CCC(CCN3CCC(c4c[nH]c5ccccc45)CC3)CC2)cc(OC)c1

Inhibition, 100%:
COc1ccc2ncc(F)c(CCN3CCC(NCc4cc(C)c5c(c4)OCCO5)CC3)c2n1.Cl
CCOC(=O)c1ccc(NC(=O)Nc2cccc(-c3ccc(-c4nc5cc(C(F)(F)F)ccc5[nH]4)cc3)c2)cc1
O=C(Nc1ccc(Cl)cc1)Nc1cccc(-c2cccc(-c3nc4ccccc4[nH]3)c2)c1
CS(=O)(=O)c1cc2c(Nc3ccc(N4CCOCC4)cc3)c(C(N)=O)cnc2cc1Br.Cl
Cc1cc(O)c(CN(C)Cc2ccc(N(C)C)cc2)cc1C(C)C
Cc1cccn2c(=O)c3cc(C(=O)NCCc4ccccc4)c(=N)n(CCCOC(C)C)c3nc12
CCc1ccc(CNCC(CCNc2cc(=O)c3ccccc3[nH]2)NCc2cc(Br)cc(Br)c2)o1 (stereo not given)
FC(F)(F)c1ccc2[nH]c(-c3ccc(-c4ccc(CN5CCN(c6cnccn6)CC5)cc4)s3)nc2c1.O=C(O)C(F)(F)F
CCc1ccc(C(=O)Nc2cccc(CN3CCCN(Cc4ccc(O)cc4)CC3)c2)cc1.O=C(O)C(F)(F)F
CC(=O)Nc1ccc(NC(=O)c2cc(-c3ccc(C)cc3O)n[nH]2)cc1
N#Cc1cc(C(=O)Nc2ccccc2)c(N)nc1SCC(=O)Nc1ccc(Br)cc1
Cc1cc(Nc2ccncc2)n2nc(C)c(-c3ccc(Cl)cc3)c2n1
COc1cc2nc(Nc3ccc4c(c3)OCCO4)nc(N)c2cc1OC.Cl
CS(=O)(=O)CCNCc1nc(-c2ccc3c(Nc4ccc(Oc5ccccn5)cc4)ccnc3c2)cs1

Inhibition, 91%:
CC(=O)Nc1ccc(OCCCN(Cc2ccccc2OC(F)(F)F)c2ccc(C(F)(F)F)c(C#N)c2)c(Cl)c1
